From publication PMC5540273 (PLoS ONE, 2017) come the findings set out here.

Molecules are shown by their SMILES.

Holding throughout (details): concentration: 1 μM, replicates: in singlicate; n = 1
In assay [1] the test system is NEK6.
In assay [2] the test system is NEK7.
The test system of assay [3] is NEK9.
Assay [4] concerns T1, NIK.
T1 construct: gene MAP3K14

The subject of assay [5] is T2, NIM1.
T2 construct: gene MGC42105

In assay [6] the test system is NLK.
In assay [7] the test system is T3, OSR1.
T3 construct: gene OXSR1

The subject of assay [8] is PAK1.
In assay [9] the test system is PAK2.
Assay [10] has as its system PAK3.
Assay [11] relates to PAK4.
The test system of assay [12] is PAK6.
In assay [13] the test system is PAK7.
In assay [14] the test system is T4, PCTK1.
T4 construct: gene CDK16

For assay [15], the system named is T5, PCTK2.
T5 construct: gene CDK17

The subject of assay [16] is T6, PCTK3.
T6 construct: gene CDK18

The test system of assay [17] is PDGFRA.
Assay [18] deals with PDGFRB.
In assay [19] the test system is PDPK1.
Assay [20] concerns PFTAIRE2.
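Note: KINOMEscan kinase panel screen.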

With `CSc1ccc(-c2cc3ncnc(SCC(=O)O)c3s2)cc1`, the “%Inh” value in assay [1] stood at 17%; in assay [2], 8%; in [3], 0%; in assay [4], 0%; in [5] it was 0%; in [6], 26%. Also, the “%Inh” value in assay [7], in assay [8], in [9], in assay [10], in [11] and in assay [12] was 0% throughout. Moreover, the “%Inh” value in [13] stood at 8%; in assay [14], 0%; in assay [15], 0%; in assay [16], 6%; in assay [17], 15%; in assay [18] it was 50%. Besides, the “%Inh” value in assay [19] is given as 10%; in assay [20] it was 12%.

In the case of `COc1ccc(Nc2nccc(N3CCC(NC(=O)Nc4cccc(C(C)=O)c4)C3)n2)cc1` (centres unmarked) [GSK1379731], the “%Inh” value is given as 0% in [1]; 0% in assay [2]; 0% in [3]; 2% in assay [4]; 12% in assay [5]; 0% in assay [6]. Also, the “%Inh” value in assay [7] is on record as 16%; in assay [8], 0%; in assay [9], 6%; in [10], 0%; in assay [11], 0%; in assay [12], 13%. Further, the “%Inh” value worked out at 0% in assay [13]; 9% in assay [14]; 0% in assay [15]; 18% in assay [16]; 0% in assay [17]; 38% in [18]. The “%Inh” value turned out to be 7% in assay [19] and 9% in [20].

In the case of `O=C(NCCNc1ccnc(Nc2ccc(F)cc2)n1)Nc1ccccc1F` [GSK1379880], the “%Inh” value came to 0% in assay [1]; 0% in assay [2]; 11% in [3]; 9% in [4]; 14% in assay [5]; 28% in assay [6]. The “%Inh” value in assay [7] is on record as 20%; in assay [8], 2%; in [9], 0%; in [10] it was 0%; in assay [11], 0%; in assay [12], 0%. Besides, the “%Inh” value is reported as 0% in assay [13]; 0% in assay [14]; 16% in [15]; 14% in assay [16]; 0% in assay [17]; 70% in [18]. In addition, the “%Inh” value in assay [19] amounted to 7%; in assay [20], 21%.

As for `COc1ccc(S(=O)(=O)NC2CCN(c3cc(C)nc(Nc4cccc(C#N)c4)n3)CC2)cc1.O=C(O)C(F)(F)F` [GSK1653539], the “%Inh” value came to 0% in [1]; 0% in [2]; 0% in assay [3]; 5% in assay [4]; 0% in assay [5]; 50% in assay [6]. In addition, the “%Inh” value in [7] stood at 0%; in [8], 3%; in assay [9], 0%; in assay [10], 0%; in assay [11] it was 0%; in assay [12], 0%. Further, the “%Inh” value in assay [13] is 30%; in assay [14], 0%; in assay [15], 0%; in [16], 0%; in assay [17], 0%; in assay [18] it was 12%. Moreover, the “%Inh” value is recorded as 0% in [19] and 3% in assay [20].

`CNc1ncnc2[nH]ncc12` [SKF-18355]: the “%Inh” value in assay [1] amounted to 0%; in assay [2], 0%; in assay [3] it was 0%; in [4] it was 31%; in assay [5], 21%; in assay [6], 0%. The “%Inh” value is 0% in [7]; 0% in assay [8]; 43% in [9]; 0% in assay [10]; 0% in [11]; 0% in assay [12]. Besides, the “%Inh” value in assay [13], in assay [14], in assay [15], in assay [16], in assay [17] and in [18] was 0% each time. Also, the results for the “%Inh” value in assay [19] and in assay [20] were 0% and 12%, respectively.

Turning to `Cl.Oc1cccc(Nc2ccnc3cc(-c4ccncc4)ccc23)c1` [GW494601], the “%Inh” value turned out to be 0% in assay [1]; 0% in assay [2]; 0% in [3]; 30% in assay [4]; 0% in assay [5]; 66% in assay [6]. For the same compound, the “%Inh” value worked out at 0% in assay [7]; 0% in assay [8]; 0% in [9]; 33% in assay [10]; 0% in assay [11]; 0% in assay [12]. Also, the “%Inh” value in assay [13] is 14%; in assay [14], 0%; in assay [15] it was 0%; in assay [16], 18%; in assay [17] it was 98.5%; in assay [18], 99.5%. For the same compound, the results for the “%Inh” value in [19] and in assay [20] were 0% and 2%, respectively.

On to `NCC(NC(=O)c1cc(-c2cn[nH]c2)c(-c2ccnc3[nH]ccc23)s1)c1ccccc1.O=C(O)C(F)(F)F.O=C(O)C(F)(F)F` (centres unmarked) [GSK1325775], for which the “%Inh” value in assay [1] stood at 0%; in assay [2], 0%; in [3] it was 10%; in assay [4] it was 28%; in [5] it was 38%; in assay [6], 0%. Also, the “%Inh” value was 4% in assay [7]; 19% in assay [8]; 32% in assay [9]; 39% in assay [10]; 50% in assay [11]; 74% in [12]. In addition, the “%Inh” value in assay [13] came out at 74%; in assay [14], 15%; in assay [15], 9%; in [16], 0%; in assay [17], 26%; in assay [18], 61%. Moreover, the results for the “%Inh” value in assay [19] and in assay [20] were 0% and 17%, respectively.

`NS(=O)(=O)c1cccc(-c2ccc3ncc(N4CCOCC4)nc3c2)c1` [GSK1535721]: the “%Inh” value in assay [1] is on record as 0%; in [2] it was 0%; in assay [3] it was 0%; in assay [4], 0%; in assay [5], 0%; in [6], 8%. In addition, the “%Inh” value is listed as 0% in [7]; 17% in [8]; 0% in assay [9]; 0% in [10]; 5% in assay [11]; 0% in [12]. Besides, the “%Inh” value was found to be 26% in assay [13]; 0% in assay [14]; 18% in assay [15]; 0% in [16]; 21% in assay [17]; 21% in assay [18]. Further, the “%Inh” value in assay [19] is 0%; in [20], 5%.

On to `COc1ccc(Nc2ncc(C#N)c(Nc3ccccc3C(N)=O)n2)cc1N1CCN(C)CC1.Cl` [GSK1558669], for which the “%Inh” value in [1] came out at 99.9%; in assay [2], 97.4%; in assay [3], 98.2%; in assay [4], 96.6%; in assay [5], 99.9%; in assay [6] it was 71%. Besides, the “%Inh” value turned out to be 100% in assay [7]; 91.2% in assay [8]; 96.9% in assay [9]; 100% in [10]; 99.2% in assay [11]; 93.9% in assay [12]. Moreover, the “%Inh” value turned out to be 99.9% in assay [13]; 99.2% in assay [14]; 98.2% in assay [15]; 88% in assay [16]; 97.9% in [17]; 100% in assay [18]. Moreover, the “%Inh” value in assay [19] was determined as 37%; in assay [20], 97.6%.

Turning to `CCc1ccnc(/C=C/c2n[nH]c3cc(Sc4ccccc4C(=O)NC)ccc23)c1`, the “%Inh” value in assay [1], in assay [2], in assay [3], in assay [4], in assay [5] and in [6] was 0% throughout. The “%Inh” value was found to be 0% in assay [7]; 0% in [8]; 0% in [9]; 0% in assay [10]; 3% in assay [11]; 0% in [12]. In addition, the “%Inh” value in assay [13] is reported as 0%; in assay [14], 10%; in [15], 0%; in [16], 2%; in assay [17] it was 99.8%; in [18], 100%. Moreover, the “%Inh” value in assay [19] and in assay [20] was 0% each time.
